Assay results as given in publication PMC7819943, “Rice protein-binding microarrays: a tool to detect cis-acting elements near promoter regions in rice”.
Whole data set: some 39,000 sequences, median “fluorescence intensity (a.u.)” near 4,300, cut for the highest 2% near 39,000. Only a selection was taken, and the highest values are over-represented in it overall.

What follows are sequences tested against T1, OsSMF1 (Oryza sativa, UniProt Q6ZLB0 1-436) (assay: protein-binding microarray (RPBM); PBS, 2% BSA, 51.3 ng/ul salmon testes DNA, 50 uM zinc acetate, 200 nM TF, 25 C, 1 h; high values mean tight binding). Settings: protein: recombinant; tags: N-terminal polyhistidine and DsRed monomer fusion (pET32a); chain copies: 2; label: CyDye5-dUTP incorporated in the synthesized complementary strand; 3' TTTTT single-stranded linker to array surface; dsDNA, one strand shown.
T1 sequence: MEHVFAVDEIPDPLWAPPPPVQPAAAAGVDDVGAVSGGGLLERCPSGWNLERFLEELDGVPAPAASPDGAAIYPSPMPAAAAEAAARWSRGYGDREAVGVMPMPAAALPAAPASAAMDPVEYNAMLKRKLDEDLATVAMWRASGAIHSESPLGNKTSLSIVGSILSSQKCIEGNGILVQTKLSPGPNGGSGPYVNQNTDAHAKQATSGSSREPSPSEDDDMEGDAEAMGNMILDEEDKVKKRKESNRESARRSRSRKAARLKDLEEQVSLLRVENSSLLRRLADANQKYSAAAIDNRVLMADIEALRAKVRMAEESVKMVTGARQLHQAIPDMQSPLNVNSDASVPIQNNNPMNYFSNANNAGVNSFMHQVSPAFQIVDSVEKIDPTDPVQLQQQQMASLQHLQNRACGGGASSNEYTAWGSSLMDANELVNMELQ
In short: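 Using Ni–NTA, transcription factors fused N-terminally to polyhistidine and DsRed were purified after expression in E. coli BL21-CodonPlus. These were incubated at 200 nM with a blocked, double-stranded custom Agilent array for 1 h at 25 °C in a buffer containing 50 µM zinc acetate, and the array was washed. The binding signal is per-feature fluorescence intensity (arbitrary units) on an Axon 4000B scanner.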
In the case of “CATTATCTAAGTTTCTTTACGTCATTATCTTCGTTTAATTCGGAGTCACCTAGTGCAG”, the binding signal was 3230 fluorescence intensity (a.u.).
For “TCCTTGTCGCGCTGCCATCGCCACCCAATGCCATCGAGCTCGGAGTCACCTAGTGCAG”, the binding signal was 49600 fluorescence intensity (a.u.).
In the case of “CACGCAGTAGGGATCGAGGATGTCGTACGCGTACCTCTTCCGGAGTCACCTAGTGCAG”, the binding signal was 26100 fluorescence intensity (a.u.).
In the case of “GGGTGAGTGTGTGTTGTGCGTTGTGAGTGTGTATGTGTTTCGGAGTCACCTAGTGCAG”, the binding signal was 3730 fluorescence intensity (a.u.).
In the case of “CTCCTTCCATTTGTACCCACGTCTGCTGTCCATTGACCGGCGGAGTCACCTAGTGCAG”, the binding signal was 6910 fluorescence intensity (a.u.).
“TACGATGAGTCATTTATTGATTATTGTATTAATGTTCCTTCGGAGTCACCTAGTGCAG” was tested, and the binding signal was 11500 fluorescence intensity (a.u.).
For “TTTCTTTGGTTCAGCTGAACCATTATTTGTTGTTTTACTTCGGAGTCACCTAGTGCAG”, the binding signal was 40700 fluorescence intensity (a.u.).
For “CCACCACGCTTTCCCCGCGCGATGACTCCGCCGCCGCGCCCGGAGTCACCTAGTGCAG”, the binding signal was 5400 fluorescence intensity (a.u.).
“CACAGTCGACGACACCCTCCATCTCCGTCCCTCCCACTCCCGGAGTCACCTAGTGCAG” was tested, and the binding signal was 7160 fluorescence intensity (a.u.).
For “GGCCAGGATGATCGAGCACTTGGTTGTGACACAGAGGGTGCGGAGTCACCTAGTGCAG”, the binding signal was 3220 fluorescence intensity (a.u.).
In the case of “GACAGATGTGCTGAGTGCTGACGTGGTTAAACTAACCTCGCGGAGTCACCTAGTGCAG”, the binding signal was 16100 fluorescence intensity (a.u.).
In the case of “TAACAAATAACCTTAAGTCCTTAACAAATAATAAGTGCACCGGAGTCACCTAGTGCAG”, the binding signal was 3190 fluorescence intensity (a.u.).
For “TTCTTTTCCCATGGCCTCTGACTATGACATTATTTAAACACGGAGTCACCTAGTGCAG”, the binding signal was 3440 fluorescence intensity (a.u.).
For “TATAAATTTGGACACATATATGAAACACATATATTGATCCCGGAGTCACCTAGTGCAG”, the binding signal was 30400 fluorescence intensity (a.u.).
For “TAGAATTGTCAAGTCAATGCCACGTGGGACAAAGACCTAGCGGAGTCACCTAGTGCAG”, the binding signal was 17900 fluorescence intensity (a.u.).
For “TAGTGTTTGTTTTGGGTTGTGCTCAGCTTAGCTCTGGTGTCGGAGTCACCTAGTGCAG”, the binding signal was 39800 fluorescence intensity (a.u.).
For “GCTGGCTGGATTGCCACGTGTATGTCACGTAGGATAAAACCGGAGTCACCTAGTGCAG”, the binding signal was 14300 fluorescence intensity (a.u.).
For “TAAAATTTAAATTTTGGCTAATAAGTATAAGCATAACTGTCGGAGTCACCTAGTGCAG”, the binding signal was 34300 fluorescence intensity (a.u.).
For “GTCCATCGGATCGGGAGCGCGCGGCGAGGCAGGCGGGGTCCGGAGTCACCTAGTGCAG”, the binding signal was 44300 fluorescence intensity (a.u.).
“CAGGCCGGAAACCGGCCGAGCCCACCCATTAGAAAGGACGCGGAGTCACCTAGTGCAG” was tested, and the binding signal was 22900 fluorescence intensity (a.u.).
For “GCGGCTTCTCGCCGGCGGCGACCACCACCCGTCACCCACCCGGAGTCACCTAGTGCAG”, the binding signal was 3380 fluorescence intensity (a.u.).
“GGTTTTGGAGAGCGGTTTCACTGACGTGGCAGTGTTGACCCGGAGTCACCTAGTGCAG” was tested, and the binding signal was 22900 fluorescence intensity (a.u.).
With “GTATCCATATATCCGATATGACACGCCAAAACTTTACACCCGGAGTCACCTAGTGCAG” the binding signal was 4870 fluorescence intensity (a.u.).
With “TGGGTGTAATTGTTTCCTCGATTTCGCTGGCATGTACTTTCGGAGTCACCTAGTGCAG” the binding signal was 3780 fluorescence intensity (a.u.).
For “GTAGTACCATGTATTAGATGGACTTCTCCACGTTTCTCTGCGGAGTCACCTAGTGCAG”, the binding signal was 4980 fluorescence intensity (a.u.).
“CCAGCAGCCCCTCTCTCATCCATGGTAGTGCTCTGTCATGCGGAGTCACCTAGTGCAG” was tested, and the binding signal was 3400 fluorescence intensity (a.u.).
“CTCCGTTGTGCTCTGTCTCTCTACCGCCACCATCCACTGCCGGAGTCACCTAGTGCAG” was tested, and the binding signal was 39200 fluorescence intensity (a.u.).
With “CAACAAATTTAAATTTATAGACGTCACCATACTGAAGGCGCGGAGTCACCTAGTGCAG” the binding signal was 5460 fluorescence intensity (a.u.).
With “TGGCCCATCAGAGTCAGAGCCGCCGCCGACTCCAGATTCCCGGAGTCACCTAGTGCAG” the binding signal was 3220 fluorescence intensity (a.u.).
“TCACATCCACGTATATTCCCTTCCCCTTCTCCAACCTTTCCGGAGTCACCTAGTGCAG” was tested, and the binding signal was 9390 fluorescence intensity (a.u.).
“TGCTGACTATGATGCCACGTCAGCGAAACCACCCATATATCGGAGTCACCTAGTGCAG” was tested, and the binding signal was 23000 fluorescence intensity (a.u.).
In the case of “GCGCCACGTAGACGCCACGTCAGCCAAAACCGCCCTCCATCGGAGTCACCTAGTGCAG”, the binding signal was 52000 fluorescence intensity (a.u.).
“CCACTGGACCATAACTGGGCCCAGCACACAGAAACAAATCCGGAGTCACCTAGTGCAG” was tested, and the binding signal was 44700 fluorescence intensity (a.u.).
“ACTCGCCTGGAAACCGTGAGATGAATTTATTAAGCCTAATCGGAGTCACCTAGTGCAG” was tested, and the binding signal was 3930 fluorescence intensity (a.u.).
For “TTTTGGATTCCCTTTTCATCCATGGATGCATGTGTTCCTTCGGAGTCACCTAGTGCAG”, the binding signal was 3220 fluorescence intensity (a.u.).
For “CAACAGCAGCAGCTACAACGCGGCATCCATGGCCGCCGCGCGGAGTCACCTAGTGCAG”, the binding signal was 53300 fluorescence intensity (a.u.).
With “CATCGGACGGCCCATGTAGCCCAACTCCTCCGCTGCCACGCGGAGTCACCTAGTGCAG” the binding signal was 3410 fluorescence intensity (a.u.).
“GATGCACCACTGCTGCGTCGCACGTTCCACCCCATTCCACCGGAGTCACCTAGTGCAG” was tested, and the binding signal was 3520 fluorescence intensity (a.u.).
“GAATACCAAGAACGACGTCATACAAGACTGACGTGCGGTCCGGAGTCACCTAGTGCAG” was tested, and the binding signal was 5690 fluorescence intensity (a.u.).
For “TTCATAAAACTCCACCTGATCCGAATTACTCTACCAATAACGGAGTCACCTAGTGCAG”, the binding signal was 4490 fluorescence intensity (a.u.).
With “AAACAAAATAGCATAATCACTCACCGCGTCACACAGCGGGCGGAGTCACCTAGTGCAG” the binding signal was 3720 fluorescence intensity (a.u.).
For “GTCTTTCTTCAATTGTTATTATTGTCATAAATCAGGAGAACGGAGTCACCTAGTGCAG”, the binding signal was 22600 fluorescence intensity (a.u.).
With “GCTAGCACTCGCCTCCCTCTGCGCCCACGCCACGCTGTGGCGGAGTCACCTAGTGCAG” the binding signal was 4110 fluorescence intensity (a.u.).
